# Most compounds without a hit are left out; they make up all but 18% or so of the library.
# TDP1 cell noCPT: qHTS for Inhibitors of human tyrosyl-DNA phosphodiesterase 1 (TDP1): qHTS in cells in absence of CPT; 420,000 compounds, 15% hits; Potency, µM (highest dose often 46.2 µM), for the others: top-dose activity change, negative = growth inhibition, actives largely listed as inhibitors; AID 686978, 2013; DT40 Tdp1-/- hTDP1 cells, no CPT, ATP luminescence, 48 h; note: potency is the fitted concentration of half-maximal effect; nearly all actives have a fitted effect of over 55% in size
#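 No-CPT arm: Tdp1-/-;hTDP1 DT40 cells (400/well) plus compounds, incubated ≥48 hr at 37 °C. Readout CellTiter-Glo luminescence.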
# TDP1 cell CPT: growth inhibition of DT40 Tdp1-/-;hTDP1 cells with camptothecin (screen for TDP1 inhibitors) | chicken DT40 Tdp1-/-;hTDP1 cells + 20 nM CPT, ATP luminescence, 48 h | Potency, µM (series often up to 46.2 µM), for the others: top-dose activity change, negative = growth inhibition, usual class: inhibitors | 420,000 compounds, 12% hits | AID 686979; note: potency is the fitted concentration of half-maximal effect; nearly all actives have a fitted effect of over 55% in size
#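 Chicken DT40 Tdp1-/- cells complemented with human TDP1, 400 cells/well, exposed to compounds plus 20 nM camptothecin for at least 48 h at 37 C; viability read as ATP content by CellTiter-Glo luminescence.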
# Six1-Eya2 inh: inhibitors of human Six1/Eya2 interaction; Q15475+O00167; AlphaScreen GST-Six1/His-Eya2 binding, biochemical; hits give low values; activity change, % (concentration not given with the values); 360,000 compounds, 0.56% hits; AID 651725; in the data active = activity change below about -65%; inconclusive = mostly about -30% to -63%
#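 AlphaScreen luminescence read after one hour at 37 °C in darkness. Pin-transferred compounds met GST-Six1 and His-Eya2 protein (5X stock 250 nM/500 nM) plus glutathione donor and Ni-chelate acceptor beads (5X, 50 ug/mL).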
# IL1B secr inh: inflammasome signaling inhibition, IL-1 beta readout; THP-1 LPS/ATP IL-1B secretion, AlphaLISA, 16 h; hits give low values; activity change, % at 57.5 µM; 360,000 compounds, 4.7% hits; AID 743279; in the data active = activity change below about -50%; inconclusive = mostly about -30% to -49%
#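 THP-1 cells pretreated 1 hr with compounds (up to 57.5 uM final), then stimulated with LPS (250 ng/mL final) plus ATP (1.25 mM final); secreted IL-1B measured by AlphaLISA after 16 hr, decreased signal indicating inhibition.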
# TDP1 inh: blocks human tyrosyl-DNA phosphodiesterase 1 | recombinant TDP1, AlphaScreen DNA substrate cleavage | Potency, µM (doses to about 130 µM), for the others: at the top dose activity change, negative = inhibition, usual class: inhibitors | 350,000 compounds, 0.28% hits | AID 485290; note: potency is the fitted concentration of half-maximal effect; nearly all actives have a fitted effect of over 40% in size
#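 Enzyme-compound mixtures sat 15 min at room temperature, followed by a 5 min reaction with 15 nM final substrate and 10 min with AlphaScreen beads. Recombinant human Tdp1 was used at 1 nM final.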
# CtBP-E1A inh: blocks the CtBP interaction with E1A. AlphaScreen GST-E1A/His-CtBP binding, 1536-well; hits give low values. activity change, % (test concentration not listed). 340,000 compounds, 0.49% hits. AID 651724; in the data active = activity change below about -65%; inconclusive = mostly about -30% to -63%
#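 GST-E1A and His-tagged CtBP (125 nM each as 5X stock) were preincubated with pin-transferred compound for 2 h at 37 °C in the dark, then glutathione donor and nickel acceptor beads were added for 1 h before AlphaScreen reading.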
# * hit, by the source's call; ? = inconclusive; / = no result given; [ ] = another dose, or the depositor's remark. Unless noted, calls come from the whole dose curve; as a rule, active = well fitted curve in the direction sought with a large enough effect; inconclusive = small, poorly fitted or top-dose-only effect, or another doubt; inactive = no such curve, though single readings can be large; an effect the other way counts as inactive or inconclusive. % is set by controls: 0 for no effect and ±100 for the full control effect.
SMILES,TDP1 cell noCPT,TDP1 cell CPT,Six1-Eya2 inh,IL1B secr inh,TDP1 inh,CtBP-E1A inh
Cn1c(=O)c2c(nc(N3CCOCC3)n2CC(=O)c2ccccc2)n(C)c1=O,/,/,/,/,1%,/
CCn1c(SCC(=O)NCc2ccco2)nc2c1c(=O)n(C)c(=O)n2C,-1%,-5%,0,9,0%,2
Cc1cc(Cl)ccc1Nc1nc(NCc2ccco2)nc2nccnc12,?,?,/,/,-4%,/
CCN(CCCNC(=O)CSc1cc(=O)n(C)c2cc(Cl)ccc12)c1ccccc1,?,?,/,/,2%,/
CCc1nc2c(OCCC3CCCCC3)cccn2c1N(C=O)Cc1ccccc1,?,16µM*,-15,-26,/,-6
COc1cc(OC)c(NC(=O)c2oc3ccc4c(c3c2C)C(=O)CC(C)(C)O4)cc1Cl,-6%,0%,/,/,5%,/
CCN(CC)CCCN(Cc1cc2cc3c(cc2[nH]c1=O)OCO3)C(=S)NCc1ccco1,-19%,-1%,-2,-20,-1%,-9
CCOc1cccc2sc(N(CCCN(C)C)C(=O)c3ccc(C(=O)c4ccccc4)cc3)nc12,-5%,?,-18,-88*,10%,-23
CCCS(=O)(=O)c1nnnn1-c1cccc(OC)c1,5.2µM*,3.7µM*,0,-67*,7%,10
Cc1c(C(=O)O)oc2ccc(S(=O)(=O)N3CCCC3)cc12,10%,9%,1,25,5%,/
Cc1cc(C=O)c(C)n1-c1ccc(NC2CCCC2)c([N+](=O)[O-])c1,18µM*,?,?,-82*,8%,?
O=C(NCCn1cccn1)C1CCC(=O)N(CC2CCCCC2)C1 (configuration not stated),-13%,0%,-1,13,4%,4
COC(=O)c1cn(CCOc2ccccc2OC)c2ccccc12,15µM*,18µM*,0,-4,5%,2
Cc1cc(C(C)(C)CC(C)(C)C)ccc1OCCOCC[N+](C)(C)Cc1ccccc1,4.1µM*,3.7µM*,-6,23,12%[56.1 µM],-1
Cc1ccc(S(=O)(=O)NCCC(=O)NCC(c2ccc(F)cc2)N2CCOCC2)cc1 (configuration not stated),-12%,-4%,6,-11,1%,-4
CCCC[C@@H]1CNC(=S)N1CCCc1cc(OC)c(OC)c(OC)c1,?,?,1,-4,3%,7
CCN(C(=O)Cn1cc(C(=O)c2ccc(F)cc2)c(=O)c2ccc(C)nc21)c1cccc(C)c1,?,16µM*,/,/,-2%,/
CCCCCCCCN1[C@@H](CC(=O)OCC)c2ccc(C(F)(F)F)cc2S1(=O)=O,26µM*,13µM*,30,4,/,39
COc1ccc2[nH]c(C(=O)N3CCCN(Cc4ccc(F)cc4)CC3)cc2c1,?,?,-5,-78*,7%,-23
C=CC(=O)N(CCC)C(c1ccccc1)c1ccccc1OC (configuration not stated),15µM*,16µM*,-2,-27,-6%,4

# High-throughput results (PubChem BioAssay)
